# Reference: PubChem BioAssay
# For part of these data: Measured potencies and affinities stand elsewhere. Active and inactive are the calls of the source.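 How the source made its calls, unless noted: active means earlier screen potentiator hit that boosts the TRPC4 ion channel at some dose, with a dose response; inactive means no potentiation, no dose response, or not a prior hit.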
# Legend:
# [1] = test system: TRPC4 beta (transient receptor potential cation channel C4), mouse; assay: activators of mouse TRPC4 channel, confirmation, cell-based, Fluo4 calcium, HEK293 TRPC4beta/mu-opioid, duplicates, 10 µM (AID 2426;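 active means fluorescence ratio normalized to control raised more than 50% in primary screen plus both repeat runs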); conditions: Fluo4 calcium fluorescence, at 10 µM; hits give high values
# [2] = test system: transient receptor potential cation channel C4 beta (TRPC4), mouse; assay: activators of mouse TRPC4 channel, confirmation, cell-based, second round, Fluo4, HEK293 TRPC4beta/mu-opioid, 1 µM (AID 2461;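 active means primary screen active and over 50% activation in each of two duplicate runs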); conditions: Fluo4 calcium fluorescence, at 1 µM; hits give high values
# [3] = test system: TRPC4 (transient receptor potential cation channel C4 beta), mouse; assay: positive allosteric modulators of mouse TRPC4, confirmation, cell-based, second round, Fluo-4, HEK293 TRPC4beta/mu-opioid, 1 µM (AID 2554;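 active means primary screen hit whose fluorescence ratio, in both repeats, exceeds the weak agonist control mean by 3 SD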); conditions: DAMGO EC20, Fluo-4 calcium flux, at 1 µM; hits give high values
# [4] = test system: TRPC4 beta (transient receptor potential cation channel C4), mouse; assay: positive allosteric modulators of mouse TRPC4, confirmation, cell-based, Fluo-4, HEK293 TRPC4beta/mu-opioid (AID 2555;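 active means primary screen hit whose calcium fluorescence ratio, in both repeats, exceeds the weak agonist control mean by 3 SD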); conditions: DAMGO EC20, Fluo-4 calcium flux, at 10 µM; hits give high values
# [5] = molecular target: Short transient receptor potential channel 4 (Mus musculus) (UniProt Q9QUQ5); assay: inhibitors of mouse TRPC4 channel, confirmation, cell-based, Fluo4, HEK293 TRPC4beta/mu-opioid (AID 2636;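 active means calcium signal cut by more than 3 SD below the full-agonist control yet still positive, in both repeats and the earlier primary screen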); conditions: DAMGO, Fluo4 calcium flux, at 10 µM; hits give high values
# Sequence of Short transient receptor potential channel 4 (Mus musculus) (Q9QUQ5 whole entry, looked up): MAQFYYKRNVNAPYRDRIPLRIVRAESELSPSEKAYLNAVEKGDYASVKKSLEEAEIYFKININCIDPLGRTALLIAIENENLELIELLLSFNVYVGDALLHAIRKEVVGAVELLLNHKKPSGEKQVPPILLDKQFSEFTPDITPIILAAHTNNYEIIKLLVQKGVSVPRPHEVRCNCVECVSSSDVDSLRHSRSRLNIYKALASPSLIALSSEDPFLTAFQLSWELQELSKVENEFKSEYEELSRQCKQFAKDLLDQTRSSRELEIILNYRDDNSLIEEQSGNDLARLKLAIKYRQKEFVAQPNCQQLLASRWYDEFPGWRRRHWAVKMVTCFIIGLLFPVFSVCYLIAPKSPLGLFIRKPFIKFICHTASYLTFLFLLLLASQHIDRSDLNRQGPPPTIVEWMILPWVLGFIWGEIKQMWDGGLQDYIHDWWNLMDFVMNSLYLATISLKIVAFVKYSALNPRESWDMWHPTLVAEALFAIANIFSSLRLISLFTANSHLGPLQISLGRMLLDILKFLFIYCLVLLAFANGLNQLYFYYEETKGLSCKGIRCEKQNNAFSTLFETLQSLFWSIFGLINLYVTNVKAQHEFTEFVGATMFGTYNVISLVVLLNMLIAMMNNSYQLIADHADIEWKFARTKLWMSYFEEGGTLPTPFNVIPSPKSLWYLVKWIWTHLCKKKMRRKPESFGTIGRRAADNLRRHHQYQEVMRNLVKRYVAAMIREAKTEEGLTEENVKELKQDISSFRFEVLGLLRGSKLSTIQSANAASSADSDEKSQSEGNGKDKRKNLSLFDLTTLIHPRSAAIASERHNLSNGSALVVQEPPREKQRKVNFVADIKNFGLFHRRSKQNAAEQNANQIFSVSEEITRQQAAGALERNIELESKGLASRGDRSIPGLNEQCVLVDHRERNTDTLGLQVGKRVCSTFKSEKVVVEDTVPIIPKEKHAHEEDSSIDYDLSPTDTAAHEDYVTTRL
# [6] = molecular target: Short transient receptor potential channel 4 (Mus musculus) (UniProt Q9QUQ5); assay: inhibitors of mouse TRPC4 channel, confirmation, cell-based, second round, Fluo4, HEK293 TRPC4beta/mu-opioid, 1 µM (AID 2637;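 active means calcium signal ratio cut to more than 3 SD under the fully stimulated control mean yet still positive, in both repeats and the primary screen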;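 on inhibition: percent of integrated ratio relative to wells lacking test compound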); conditions: Fluo4 calcium flux, DAMGO, at 1 µM; hits give high values
# [7] = molecular target: Short transient receptor potential channel 4 (Mus musculus) (UniProt Q9QUQ5); assay: mouse TRPC4 channel activators, dose response, cell-based, HEK293 TRPC4/mu-opioid, Fluo-4 calcium (AID 434937;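 active means primary screen activator hit with a dose response curve and TRPC4 channel activation at any tested dose; inactive means no activation, no dose response, or not a primary hit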)
# [8] = molecular target: Short transient receptor potential channel 4 (Mus musculus) (UniProt Q9QUQ5); assay: TRPC4 positive allosteric modulators, dose response, cell-based, HEK293 TRPC4/mu-opioid, Fluo-4 calcium, EC20 DAMGO (AID 434941);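 further: calcium entry triggered by an EC20 dose of DAMGO at the co-expressed mu-opioid receptor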
# [9] = molecular target: Short transient receptor potential channel 6 (Mus musculus) (UniProt Q61143); assay: inhibition of mouse TRPC6 channel, confirmation, selectivity assay for TRPC4 inhibitor project, cell-based, HEK293, membrane potential dye, duplicate (AID 434948;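 active means active in primary screen and both duplicates, each dropping signal beyond three positive-control SD with fluorescence still positive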); conditions: HEK293 TRPC6, membrane potential dye fluorescence, at 10 µM, stimulated with maximal-effect acetylcholine; hits give high values
# Sequence of Short transient receptor potential channel 6 (Mus musculus) (Q61143 whole entry, looked up): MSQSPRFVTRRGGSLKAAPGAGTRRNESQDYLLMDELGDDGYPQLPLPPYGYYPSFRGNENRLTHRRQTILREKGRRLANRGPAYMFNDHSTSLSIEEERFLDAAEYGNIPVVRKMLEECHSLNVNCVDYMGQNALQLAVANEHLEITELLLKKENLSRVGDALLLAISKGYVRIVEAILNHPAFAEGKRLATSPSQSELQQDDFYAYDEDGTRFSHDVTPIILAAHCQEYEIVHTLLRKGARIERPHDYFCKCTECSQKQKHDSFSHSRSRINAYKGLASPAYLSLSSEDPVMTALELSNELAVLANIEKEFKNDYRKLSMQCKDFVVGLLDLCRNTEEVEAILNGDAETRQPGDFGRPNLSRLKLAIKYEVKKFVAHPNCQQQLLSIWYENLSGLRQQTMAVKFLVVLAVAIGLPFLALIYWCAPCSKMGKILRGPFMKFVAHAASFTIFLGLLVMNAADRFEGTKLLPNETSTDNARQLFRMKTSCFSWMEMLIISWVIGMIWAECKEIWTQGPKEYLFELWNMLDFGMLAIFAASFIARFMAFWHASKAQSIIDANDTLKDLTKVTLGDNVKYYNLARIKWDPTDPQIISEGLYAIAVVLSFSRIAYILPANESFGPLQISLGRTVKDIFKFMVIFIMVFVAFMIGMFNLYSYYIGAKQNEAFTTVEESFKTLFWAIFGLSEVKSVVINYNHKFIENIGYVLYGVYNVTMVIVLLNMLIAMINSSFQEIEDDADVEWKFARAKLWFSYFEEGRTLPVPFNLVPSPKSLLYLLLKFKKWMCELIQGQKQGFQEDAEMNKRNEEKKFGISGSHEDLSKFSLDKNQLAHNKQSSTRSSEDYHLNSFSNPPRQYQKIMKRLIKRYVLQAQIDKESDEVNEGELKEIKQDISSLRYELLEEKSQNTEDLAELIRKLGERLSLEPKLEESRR
# [10] = molecular target: Short transient receptor potential channel 6 (Mus musculus) (UniProt Q61143); assay: activation of mouse TRPC6 channel, confirmation, selectivity assay for TRPC4 activator project, cell-based, HEK293, membrane potential dye, duplicate (AID 434950;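 active means membrane potential signal rise above negative control mean plus 3 SD in both duplicates, also active in the earlier TRPC4 screen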); conditions: HEK293 TRPC6, membrane potential fluorescence, at 10 µM; hits give high values
# [11] = molecular target: Short transient receptor potential channel 6 (Mus musculus) (UniProt Q61143); assay: TRPC6 potentiation by TRPC4 potentiator hits, confirmation, selectivity assay for TRPC4 potentiator project, HEK293 cells, membrane potential dye, duplicate (AID 434952;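 active means compound raising the membrane signal above positive-control mean plus 3 SD in both repeats, and a primary screen hit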); conditions: HEK293 TRPC6, membrane potential dye fluorescence, at 10 µM, maximal acetylcholine added after compound; hits give high values
# [12] = molecular target: Short transient receptor potential channel 4 (Mus musculus) (UniProt Q9QUQ5); assay: calcium flux activators in TRPC4/5HT1a cells, counter-screen for TRPC4 activator project, cell-based, second counter screen, HEK293 TRPC4/5HT1a, Fluo-4 (AID 434977;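 active means calcium signal rise above buffer-control mean plus 5 SD in both duplicates, and also a hit in the primary screen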); conditions: Fluo-4 calcium flux, at 10 µM; hits give high values
# [13] = calcium flux inhibitors in TRPC4/5HT1a cells, confirmation, counter-screen for TRPC4 inhibitor project, cell-based, second counter screen, HEK293 TRPC4/5HT1a, Fluo-4 (AID 434978;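 active means primary screen active whose calcium signal fell more than 3 SD beyond the full-serotonin control mean in both duplicate plates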;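 on outcome: serotonin given first at submaximal then at maximal dose after compound preincubation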); conditions: Fluo-4 calcium flux, at 10 µM, serotonin added to trigger calcium flux; hits give high values
# [14] = test system: TRPC4 (mouse), co-expressed with 5HT1a in HEK293; assay: calcium flux potentiators in TRPC4/5HT1a cells, confirmation, counter-screen for TRPC4 potentiator project, cell-based, second counter screen, HEK293 TRPC4/5HT1a, Fluo-4 (AID 434979;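 active means signal rise over 3 SD above mean of control wells given weak agonist, in both repeats and first screen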); conditions: Fluo-4 calcium flux, at 10 µM, serotonin added at its EC20 dose; hits give high values
# [15] = calcium flux activation in mu-opioid HEK293 cells, confirmation, counter-screen for TRPC4 activator project, cell-based, HEK293 mu-opioid receptor line (AID 449723;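 active means hit in primary screen, with calcium signal over 5 SD above buffer well mean in both duplicates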;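 further: counter screen cells carry the mu-opioid receptor alone and lack TRPC4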); conditions: Fluo-4 calcium fluorescence, at 10 µM; hits give high values
# [16] = calcium flux enhancement in mu-opioid HEK293 cells, confirmation, counter-screen for TRPC4 allosteric potentiator project, cell-based, HEK293 mu-opioid receptor line (AID 449724;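 active means calcium signal rise more than 3 SD above the low-dose agonist control mean, in both duplicate plates and the primary screen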); conditions: Fluo-4 calcium flux, at 10 µM, compound added before EC20 DAMGO stimulus; hits give high values
Structure (SMILES),outcome [1],outcome [2],outcome [3],outcome [4],inhibition [5],inhibition [6],outcome [7],outcome [8],outcome [9],outcome [10],outcome [11],outcome [12],inhibition [13],outcome [14],outcome [15],outcome [16],outcome [6],outcome [13],outcome [5]
COc1ccc(C2C(C(C)=O)=C(O)C(=O)N2c2ccc(Br)cc2)cc1 (stereo not given),inactive,inactive,inactive,inactive,84% (active),62% (active),inactive,inactive,inactive,inactive,inactive,inactive,23.3% (active),inactive,inactive,inactive,,,
CCCCNCc1cc(Cl)c(OCCC)c(OCC)c1,inactive,inactive,inactive,inactive,86% (active),,inactive,inactive,inactive,inactive,inactive,inactive,,inactive,inactive,inactive,inactive,inactive,
Cc1cc(C)c2c(=O)n(CC(=O)NCCCN3CCN(c4ccccc4F)CC3)sc2n1,inactive,inactive,inactive,inactive,90% (active),55% (active),inactive,inactive,inactive,inactive,inactive,inactive,,inactive,inactive,inactive,,inactive,
COc1ccc(C(=O)Nc2nc(-c3cccs3)cs2)cc1,inactive,inactive,inactive,inactive,85% (active),,inactive,inactive,inactive,inactive,inactive,inactive,36.4% (active),inactive,inactive,inactive,inactive,,
OC(COc1ccccc1)CN1C2=NCCCN2c2ccccc21 (stereo not given),inactive,inactive,inactive,inactive,84% (active),,inactive,inactive,inactive,inactive,inactive,inactive,,inactive,inactive,inactive,inactive,inactive,
COC(=O)c1cccc2c1-c1ccccc1/C2=N/O,inactive,inactive,inactive,inactive,81% (active),43% (active),inactive,inactive,inactive,inactive,inactive,inactive,27.9% (active),inactive,inactive,inactive,,,
Fc1ccc(-n2cc(CNCCc3ccncc3)c(-c3ccccc3Cl)n2)cc1,inactive,inactive,inactive,inactive,,,inactive,inactive,inactive,inactive,inactive,inactive,,inactive,inactive,inactive,inactive,inactive,inactive
CN(C(=O)CSc1nc(-c2ccc(C(C)(C)C)cc2)c(C#N)c(=O)[nH]1)C1CCCCC1,inactive,inactive,inactive,inactive,97% (active),,inactive,inactive,inactive,inactive,inactive,inactive,4.92% (active),inactive,inactive,inactive,inactive,,
O=C(O)CN1C(c2ccccc2O)Nc2ccc(Br)cc2C1c1ccccc1 (stereo not given),inactive,inactive,inactive,inactive,96% (active),45% (active),inactive,inactive,inactive,inactive,inactive,inactive,13.5% (active),inactive,inactive,inactive,,,
Cc1ccc(C(=O)NC(=S)Nc2c(C)ccc3nsnc23)cc1,inactive,inactive,inactive,inactive,86% (active),45% (active),inactive,inactive,inactive,inactive,inactive,inactive,18.1% (active),inactive,inactive,inactive,,,
COCCn1c(SCc2cc(C(C)=O)ccc2OC)nc2cc(Cl)ccc2c1=O,inactive,inactive,inactive,inactive,78% (active),,inactive,inactive,inactive,inactive,inactive,inactive,,inactive,inactive,inactive,inactive,inactive,
CCC(C)NCCOCCOc1ccccc1-c1ccccc1 (stereo not given),inactive,inactive,inactive,inactive,77% (active),,inactive,inactive,inactive,inactive,inactive,inactive,36.9% (active),inactive,inactive,inactive,inactive,,
CC(C)=CCN1CCN(Cc2cccc3nonc23)CC1CCO (stereo not given),inactive,inactive,inactive,inactive,91% (active),,inactive,inactive,inactive,inactive,inactive,inactive,33.3% (active),inactive,inactive,inactive,inactive,,
Cc1ccc(-c2csc(NC(=O)C3CC=CCC3C(=O)O)c2C(=O)OC(C)C)cc1 (stereo not given),inactive,inactive,inactive,inactive,,,inactive,inactive,inactive,inactive,inactive,inactive,20.1% (active),inactive,inactive,inactive,inactive,,inactive
Brc1cc2c(cc1COc1ccc(-c3nn[nH]n3)cc1)OCO2,inactive,inactive,inactive,inactive,89% (active),,inactive,inactive,inactive,inactive,inactive,inactive,35.1% (active),inactive,inactive,inactive,inactive,,
